Here are results for 36 molecules from PubChem BioAssay (EPA / NIEHS).

The nature of test [1]: ACEA_ER_80hr: ACEA Biosciences xCELLigence Real-Time Cell Analysis on Estrogen Receptor Agonism for Proliferation (AID 2282667; active = hit-call score of the fitted dose curve at least 0.9, where 1 is the maximum). Particulars: T47D proliferation, impedance (xCELLigence), 80 h. An outline of the steps:
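Real-time electrical impedance tracked growth of the human breast line T47D, with the 80 h post-dosing value used. Dosing spanned eight 1:4 steps down from a 100 uM final top concentration, run in duplicate.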

Test [2] is described as follows: APR_HepG2_CellCycleArrest_24hr: Apredica 24-hour HepG2 Assay for Cell Cycle Arrest (AID 2282905).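 Note: cell cycle arrest scored as ratio of 2N to 4N nuclear DNA content.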 Particulars: imaging, actives raise or lower the signal. In short, it runs like this: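 HepG2 cells were exposed to compounds at 0.39–200 uM (ten concentrations, duplicate) in 0.5% v/v DMSO for 24 hr. After formaldehyde fixation and Triton permeabilization, Hoechst 33342-stained nuclei were imaged at 20x; DNA content was quantified, with bidirectional fitting against DMSO.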

Test [3] is described as follows: APR_HepG2_NuclearSize_24hr: Apredica 24-hour HepG2 Assay for Nuclear Size (AID 2282907). The conditions noted are these: high-content imaging, actives raise or lower the signal. An outline of the steps:
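HepG2 human liver cells were exposed for 24 hr to compounds at 0.39–200 uM (ten concentrations, duplicate) in 0.5% v/v DMSO. They were then formaldehyde-fixed, Triton-permeabilized and Hoechst 33342-stained, and nuclear diameter was imaged at 20x. Bidirectional fits were made against DMSO.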

Test [4] in a line: APR_HepG2_CellLoss_24hr: Apredica 24-hour HepG2 Assay for Cell Loss (AID 2282908). The conditions noted are these: high-content imaging. In short, it runs like this:
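Compounds were tested at 0.39–200 uM in duplicate with 0.5% v/v DMSO final. Cells were then fixed in 3.7% formaldehyde, Hoechst 33342 nuclei were imaged at 20x by HCS, and cell number was fitted bidirectionally against DMSO.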

Test [5] is described as follows: APR_HepG2_MicrotubuleCSK_24hr: Apredica 24-hour HepG2 Assay for Microtubule CSK Stabilty (AID 2282909). The conditions noted are these: HepG2 microtubule cytoskeleton imaging, actives raise or lower the signal. An outline of the steps:
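HepG2 cells exposed 24 h to compounds at 0.39–200 uM (duplicate, 0.5% v/v DMSO final), then fixed, permeabilized and immunostained for alpha-tubulin with Hoechst 33342. Cytoskeleton imaged at 20x; bidirectional fit versus DMSO baseline.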

Test [6] is described as follows: APR_HepG2_MitoticArrest_24hr: Apredica 24-hour HepG2 Assay for Mitotic Arrest (AID 2282910). Particulars: high-content imaging, actives raise or lower the signal. In short, it runs like this:
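HepG2 cells, 24 h exposure at 0.39-200 uM (10 concentrations, duplicate, 0.5% DMSO). Fixed, stained for phospho-histone H3 with Hoechst; imaged by high-content microscopy, bidirectional fit versus DMSO.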

The nature of test [7]: APR_HepG2_MitoMembPot_24hr: Apredica 24-hour HepG2 Assay for Mitochondrial Membrane Potential (AID 2282911). Particulars: imaging, actives raise or lower the signal. In short, it runs like this: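 Cells are dosed for 24 hr across 0.39 to 200 uM with solvent held at 0.5% DMSO. They are then stained with 250 nM MitoTracker Red CMXRos for 30 min, fixed in 3.7% formaldehyde and imaged.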

A short description of test [8]: APR_HepG2_p53Act_24hr: Apredica 24-hour HepG2 Assay for p53 Activation (AID 2282913).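 Note: p53 protein immunofluorescence averaged per cell in HepG2 with Hoechst nuclei.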 Particulars: high-content imaging, actives raise or lower the signal. An outline of the steps:
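Human HepG2 liver cells; 24 hr cpd treatment, 0.39–200 uM, 0.5% DMSO final. Fixed in 3.7% formaldehyde, permeabilized with 0.5% Triton X-100, stained with anti-p53/Cy5 plus Hoechst 33342. Six images per well at 20x; gain or loss vs DMSO.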

Test [9] can be described thus: APR_HepG2_CellCycleArrest_72hr: Apredica 72-hour HepG2 Assay for Cell Cycle Arrest (AID 2282914). Particulars: high-content imaging, actives raise or lower the signal. In short, it runs like this: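 Read-out is Hoechst-stained nuclear DNA content measured by automated fluorescence imaging (20x, six images per well), fitted in both directions relative to DMSO. Human HepG2 liver cells received 0.39–200 uM compound for 72 hr at 0.5% v/v DMSO.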

Test [10] can be described thus: APR_HepG2_CellLoss_72hr: Apredica 72-hour HepG2 Assay for Cell Loss (AID 2282915). The conditions noted are these: high-content imaging. An outline of the steps: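 HepG2 cells exposed 72 h to compound at 0.39–200 uM (10 concentrations, duplicate) in 0.5% DMSO. Fixed with 3.7% formaldehyde and Hoechst 33342-stained. Imaged at 20x; nuclear count gives cell number, fitted bidirectionally versus DMSO.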

Test [11] is described as follows: APR_HepG2_P-H2AX_72hr: Apredica 72-hour HepG2 Assay for H2AX Phosphorylation (AID 2282916).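 Note: phospho-histone H2A.x immunostain intensity per cell marking DNA damage.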 The conditions noted are these: imaging, actives raise or lower the signal. In short, it runs like this: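 HepG2 human liver cells were exposed for 72 hr to compounds at 0.39–200 uM (10 concentrations, duplicate per plate) in 0.5% v/v DMSO. Fixed, permeabilized cells were immunolabeled for phospho-histone H2A.x with Hoechst 33342 and imaged by HCS fluorescence; bidirectional fit versus DMSO.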

The nature of test [12]: APR_HepG2_MitoMembPot_72hr: Apredica 72-hour HepG2 Assay for Mitochondrial Membrane Potential (AID 2282917). The conditions noted are these: imaging, actives raise or lower the signal. In short, it runs like this:
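HepG2 cells dosed 72 hr with compound at 0.39–200 uM in duplicate, 0.5% v/v DMSO final. Mitochondria stained with 250 nM MitoTracker Red CMXRos for 30 min before formaldehyde fixation, imaged by high-content fluorescence; bidirectional fit versus DMSO.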

A short description of test [13]: APR_HepG2_MitoticArrest_72hr: Apredica 72-hour HepG2 Assay for Mitotic Arrest (AID 2282918). The conditions noted are these: high-content imaging, actives raise or lower the signal. An outline of the steps:
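Read-out is phospho-histone H3 immunofluorescence with Hoechst nuclear segmentation, imaged at 20x. Human HepG2 liver cells received ten concentrations (0.39–200 uM, final DMSO 0.5% v/v) for 72 hr before fixation. Gain or loss of signal was fitted relative to DMSO.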

A short description of test [14]: APR_HepG2_MicrotubuleCSK_72hr: Apredica 72-hour HepG2 Assay for Microtubule CSK Stabilty (AID 2282919). The conditions noted are these: HepG2 microtubule cytoskeleton, high-content imaging, actives raise or lower the signal. An outline of the steps:
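HepG2 cells were exposed 72 hr to compound at 0.39–200 uM in duplicate (0.5% DMSO final), then fixed and permeabilized. Alpha-tubulin immunofluorescence was imaged by high-content microscopy, with bidirectional fitting against DMSO and taxol as positive control.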

Test [15] can be described thus: APR_HepG2_P-H2AX_24hr: Apredica 24-hour HepG2 Assay for H2AX Phosphorylation (AID 2282920). Particulars: high-content imaging, actives raise or lower the signal. In short, it runs like this: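 HepG2, 24 hr, cpd 0.39–200 uM (10 conc, duplicate), DMSO 0.5% v/v final. Fix 3.7% formaldehyde, Triton X-100 permeabilize, anti-phospho-H2A.x 1:200 + Hoechst 2 ug/mL. Imaged, bidirectional fit vs DMSO.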

The nature of test [16]: APR_HepG2_StressKinase_72hr: Apredica 72-hour HepG2 Assay for Stress Kinase (AID 2282921). Particulars: HepG2 stress kinase (phospho-c-Jun) imaging, actives raise or lower the signal. An outline of the steps: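 Cells were exposed for 72 h to ten concentrations (0.39–200 uM, duplicate) at 0.5% v/v DMSO final, then fixed with 3.7% formaldehyde, permeabilized and immunostained for phospho-c-Jun (Cy3 secondary) with Hoechst nuclear counterstain.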

Test [17] can be described thus: APR_HepG2_StressKinase_24hr: Apredica 24-hour HepG2 Assay for Stress Kinase (AID 2282922). Particulars: HepG2 stress kinase (phospho-c-Jun) imaging, actives raise or lower the signal. An outline of the steps: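 HepG2 cells exposed 24 h to 0.39–200 uM compound in duplicate (0.5% v/v DMSO final). Cells fixed in 3.7% formaldehyde, permeabilized and immunostained for phospho-c-Jun; read by high-content fluorescence imaging, fitted bidirectionally against DMSO.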

The nature of test [18]: APR_HepG2_p53Act_72hr: Apredica 72-hour HepG2 Assay for p53 Activation (AID 2282923).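 Note: average cellular p53 protein immunofluorescence intensity in HepG2 cells.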 Particulars: high-content imaging, actives raise or lower the signal. In short, it runs like this: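 Cells were dosed for 72 hr with compounds at 0.39–200 uM in duplicate (final DMSO 0.5% v/v), then fixed in 3.7% formaldehyde, permeabilized with Triton X-100 and immunostained for p53 (Cy5) with Hoechst 33342 nuclear counterstain.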

Test [19] in a line: APR_HepG2_MitoMass_24hr: Apredica 24-hour HepG2 Assay for Mitochondrial Mass (AID 2282912). Particulars: high-content imaging, actives raise or lower the signal. An outline of the steps:
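Human HepG2 liver cells were exposed for 24 hr to compounds at 0.39–200 uM (duplicates, 0.5% v/v DMSO final). They were stained live with 250 nM MitoTracker Red CMXRos for 30 min, fixed in 3.7% formaldehyde, and imaged by HCS fluorescence; signals were fitted bidirectionally against DMSO.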

Records with an inconclusive call do not appear. Calls of active or inactive are those of the source. Rule for the calls, unless noted: active = hit-call score of the fitted dose curve at least 0.9, where 1 is the maximum; inactive = score below 0.9.

For the molecule `CCOP(=S)(OCC)SCS(=O)(=O)CC`, the outcome in test [1] was inactive.

`N#Cc1ccc(O)cc1`: the molecule was classed as inactive in test [1].

Regarding `O=[N+]([O-])c1cc(Cl)ccc1Cl`, the molecule was classed as inactive in [1].

What is called AC50 is the midpoint of the concentration-response curve, whichever way the signal moves. As to `NC(=O)C(F)(F)C(F)(F)F`, the AC50 in test [1] was 20.5 µM (active).

Turning to `CC1(C)CN=C(NN=C(/C=C/c2ccc(C(F)(F)F)cc2)/C=C/c2ccc(C(F)(F)F)cc2)NC1`, the AC50 in test [1] is 0.0563 µM (active).

For the molecule `O=S1(=O)OCC2C(CO1)C1(Cl)C(Cl)=C(Cl)C2(Cl)C1(Cl)Cl` (stereo not drawn), in test [1], the AC50 was 0.0213 µM (active).

In the case of `Nc1ccc2ccccc2c1`, the molecule was called inactive in [1], in test [2], in test [3], in test [4], in test [5] and in test [6]. Further, the call in test [8], in [10], in test [11], in test [12], in test [13] and in test [14] was inactive. For the same molecule, the molecule was called inactive in test [15], in [16], in [17] and in [18]. Moreover, the results for the AC50 in [7] and in [9] were 52.5 µM (active) and 88.9 µM (active), respectively.

Turning to `C=CC(=O)OCC(F)(F)C(F)F`, the molecule was classed as inactive in test [1].

Turning to `O=P(OCC(Br)CBr)(OCC(Br)CBr)OCC(Br)CBr` (stereo not drawn), the call in [1] was inactive.

For the molecule `O=C(O)C(F)(F)OC(F)(F)C(F)(F)OC(F)(F)C(=O)O`, in test [1], the molecule was called inactive.

For `OCC(F)(F)OC(F)(F)C(F)(F)OC(F)(F)C(F)(F)OC(F)(F)CO`, the AC50 in [1] is 0.976 µM (active).

For the molecule `CCOP(=S)(OCC)SCSc1ccc(Cl)cc1`, in test [1], the molecule was classed as inactive.

Turning to `O=c1[nH]c2ccccc2c(=O)o1`, the molecule was called inactive in [1].

As to `CCN(CC)C1CCCCC1`, in [1], the molecule was classed as inactive.

Turning to `c1ccc2c(c1)sc1ccccc12`, in test [1], the molecule was classed as inactive.

Take `CCCCC(CC)COP(=O)(Oc1ccccc1)Oc1ccccc1` (stereo not drawn): the call in [1] was inactive.

With `CC(O)C(F)(F)C(F)(F)F` (stereo not drawn), the molecule was called inactive in test [1].

In the case of `N#Cc1cc([N+](=O)[O-])ccc1N`, the result in test [1] was inactive.

With `CC(C)(C)c1ccccc1OP(=O)(Oc1ccccc1)Oc1ccccc1`, the outcome in test [1] was inactive.

`FC(F)(F)C(F)(C(F)(F)F)C(F)(F)C(F)(F)CC1CO1` (stereo not drawn): the outcome in [1] was inactive.

As for `COC(N)=O`, in test [1], the molecule was classed as inactive.

With `CCNc1nc(Cl)nc(NC(C)(C)C)n1`, the concentration at half-maximal activity (AC50) in [1] was 28 µM (active). Also, the molecule was called inactive in test [2], in test [3], in test [4], in [5], in test [6] and in [7]. Besides, the result in test [19], in [9], in [10], in test [11], in test [12] and in test [14] was inactive. Moreover, the call in test [15], in test [16] and in test [17] was inactive.

As for `CCOC(=O)c1ccccc1N`, the outcome in test [1] was inactive.

On to `O=NN1CCCC1`, for which the call in test [1] was inactive.

For the molecule `Nc1ccc([N+](=O)[O-])cc1Cl`, the call in [1] was inactive.

Turning to `CCCCCCCc1ccc(O)cc1`, the AC50 in test [1] was 0.402 µM (active). The call in [2], in test [3], in [4], in [5], in [6] and in test [7] was inactive. Besides, the call in test [19], in test [9], in test [10], in test [11], in test [12] and in test [14] was inactive. Also, the outcome in [15], in test [16] and in test [17] was inactive.

`CCCCc1ccc(O)cc1`: the AC50 in [1] is 10.5 µM (active).

With `Cn1[nH]nnc1=S`, the result in [1] was inactive.

For the molecule `CC(Cl)CN(C)C` (stereo not drawn), the molecule was called inactive in test [1].

Take `FC(F)(F)c1ccc(Cl)cc1`: the outcome in test [1] was inactive.

Regarding `COP(=O)(O)OC`, the call in [1] was inactive.

As to `Cc1ccc2c(c1N)C(=O)c1ccccc1C2=O`, the molecule was called inactive in [1].

In the case of `CC(C)CBr`, the molecule was called inactive in test [1].

With `CNC(=O)Oc1ccc(N(C)C)c(C)c1`, the molecule was classed as inactive in [1].

On to `COP(=O)(CCC(=O)NCO)OC`, for which, in [1], the molecule was classed as inactive.

Turning to `CCCCOCCOP(=O)(OCCOCCCC)OCCOCCCC`, in test [1], the half-maximal activity concentration (AC50) was 10.5 µM (active).
